# Cycloheximide cs = counter-screen hit for Shiga toxin inhibitors, cycloheximide | cell reporter, cycloheximide protein synthesis inhibition counterscreen | max response, % | 300,000 tested, 12% active | AID 2314; in the data active = max response mostly above about 13%, no sharp cut-off; inactive = mostly below about 14%; also: read at 38.3 µM for the half of the compounds with a filed dose; 0% is about no effect
# SARS PLpro yeast = SARS-CoV PLP inhibition in yeast; S. cerevisiae expressing SARS-CoV PLpro, growth rescue; 330,000 tested, 0.19% active; Potency, µM (highest dose often 32.9 µM), without a hit: at the top dose activity, positive = growth rescue, most hits filed as activators; AID 485353; also: potency is read from the fitted curve at half-maximal effect; 0% is about no effect; nearly all actives have a fitted effect of over 55% in size
# Pf growth 48h = inhibits P. falciparum growth in the first generation, 48 h. 310,000 tested, 5.9% active. P. falciparum luciferase growth in erythrocytes, 48 h. Potency, µM (doses to about 28.7 µM), for inactives: at the highest dose activity change, negative = inhibition, most hits filed as inhibitors. AID 504832; active = well fitted inhibition curve with a large enough effect; inconclusive = small, poorly fitted or top-dose-only effect, or another doubt; inactive = no such curve, though single readings can be large or run the other way; also: potency is read from the fitted curve at half-maximal effect; % is scaled to controls: 0 for no effect and ±100 for the full control effect
#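 Erythrocytes infected with P. falciparum carrying an integrated firefly luciferase reporter (2% hematocrit, 0.1% parasitemia final) were exposed to compounds in RPMI 1640 with 0.5% Albumax at 37 C, 5% CO2. Growth inhibition was scored as reduced luminescence.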
# NS1 function inh = inhibitors of influenza NS1 protein function. 270,000 tested, 0.4% active. AID 2326. Potency, µM (doses to about 46.1 µM), for the others: at the top dose activity, positive = more growth; also: potency is read from the fitted curve at half-maximal effect; actives are rising curves; nearly all actives have a fitted effect of over 50% in size
#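 Recovery from NS1-induced slow growth read by OD600 in budding yeast switched to galactose assay medium (pH 6.0, -URA) at 1:100 dilution. Compound 23 nl per well; the matching strain lacking NS1 serves as control.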
# Pf growth 96h = P. falciparum growth inhibition at 96 hours | AID 504834 | P. falciparum luciferase reporter growth, 96 h | Potency, µM (top dose mostly 28.7 µM), for inactives: at the top dose activity change, negative = inhibition, hits mostly inhibitors | 320,000 tested, 6.9% active; active = well fitted inhibition curve with a large enough effect; inconclusive = small, poorly fitted or top-dose-only effect, or another doubt; inactive = no such curve, though single readings can be large or run the other way; also: potency is read from the fitted curve at half-maximal effect; % is scaled to controls: 0 for no effect and ±100 for the full control effect
#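 Plates of compound plus infected erythrocytes (2% hematocrit, 0.05% parasitemia final) incubate 96 hours, 37 C, 5% CO2. Detection reagent added; reduced luminescence from the parasites' luciferase reporter flags inhibition.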
# Shiga inhibitor = blocks Shiga toxin action in Vero cells | AID 2315 | inhibition, % at 38.7 µM | Vero cells, Shiga toxin protein synthesis inhibition reporter | 290,000 tested, 9.2% active; in the data active = inhibition mostly above about 28%, no sharp cut-off; inactive = mostly below about 43%; also: 0% is about no effect
# Numbers without * were called inactive; ? = inconclusive; . = no result given; [ ] = dose if it differs, or a comment. A selection: hits, their analogues and other compounds. The true share with any hit is near 21%. Unless noted, calls follow the shape of the full dose curve.
SMILES,Cycloheximide cs,SARS PLpro yeast,Pf growth 48h,NS1 function inh,Pf growth 96h,Shiga inhibitor
Cc1ccccc1OCCNc1cc(N2CCNCC2)ccc1[N+](=O)[O-],3.7,0.1%,?,1.3%,0.0%,-6.8
CCOc1ccccc1NC(=O)c1ccc2[nH]c(C)c(C)c2c1,41.7*,3.7%,14.7µM*,?,?,42.6*
CCOc1cccc(C(=O)Nc2nccs2)c1,30.2*,-56.0%,317.8%,3.3%,12.5%,68.8*
COc1ccc(OCCOC(=O)c2cccc(-n3cnnn3)c2)cc1,14.2*,3.9%,53.3%,-6.8%,14.7µM*,14.2
O=C1CSC(c2cn(-c3ccccc3)nc2-c2cc3ccccc3oc2=O)N1Cc1ccco1 (configuration not stated),15.0,-27.6%,10.4µM*,12.8%,?,16.0
COc1cccc(-c2cc(C(=O)N3CCN(c4ncccn4)CC3)c3ccccc3n2)c1,19.5*,0.1%,?,4.4%,-23.2%,58.7*
O=C(NCCc1ccccc1)c1ccccc1F,35.5*,-0.8%,165.1%,-6.1%,-1.4%,108.8*
CCSc1nc2ccccc2n1CC(=O)OC,-1.0,1.2%,2.3%,-1.0%,0.6%[5.75 µM],13.6
CNC1CCCN(c2c(F)cc3c(=O)c(C(=O)O)cn(C4CC4)c3c2OC)C1 (configuration not stated),.,.,4.78µM*,.,4.26µM*,.
C=C1C(=O)[C@@]23[C@H](O)C[C@@H]4C(C)(C)CC[C@H](O)[C@]4(C)[C@@H]2C[C@H](O)[C@@H]1[C@H]3O,-1.5,3.8%,9.28µM*,4.4%,4.15µM*,11.6
CCOC(=O)c1ccc(N2CCN(C(=O)c3ccccc3)CC2)c(NC(=O)c2ccco2)c1,-3.2,-0.4%,?,11.5%,-18.2%,-3.4
CCc1ccc(OCc2ccc(C(=O)NCc3ccccn3)o2)cc1,31.5*,-12.8%,?,-33.4%,10.4µM*,18.7
CSc1ccc(S(=O)(=O)NCC(=O)OCC(=O)N(C)Cc2ccccc2)cc1[N+](=O)[O-],.,-3.8%,21.0%,.,36.8%,.
O=C(CN1C(=O)NC2(CCCCC2)C1=O)N1CCN(c2ncccn2)CC1,.,-1.3%,7.6%,.,-8.4%,.
CCCCc1nc2cc(C(=O)NCc3cn(C)nc3C)ccc2o1,-8.0,-0.9%,-12.3%,-22.2%,?,-12.8
COc1cccc(C2Oc3ccccc3C3CC(c4cccs4)=NN32)c1 (configuration not stated),50.5*,-2.8%,39.4%,-81.3%,35.8%,79.4*
CCOc1ccccc1CN(CCc1ccc2c(c1)OCO2)Cc1ccccn1,-2.9,21.6%,.,-9.9%,.,-14.8
COCC1CCN(C(=O)c2ccc(OC3CCN(Cc4ccccn4)CC3)cc2)C1 (configuration not stated),5.1,-2.1%,2.1%,11.0%,?,-30.0
COC(=O)C1=C(c2ccccc2OCc2ccccc2)C[C@@H]2CC[C@H]1N2C(=O)NCc1ccc(Br)cc1,.,0.6%,10.4µM*,.,?,.
Cc1ccc(SCCNC(=O)c2ccccc2F)cc1,13.3*,2.4%,29.6%,-27.7%,?,24.9
Cc1cc(C)cc(C(=O)NCCC(=O)N2CCC3(CC2)NCCc2[nH]cnc23)c1,-1.9,0.3%,-4.5%,-2.1%,-20.0%,-1.7
COc1cccc(NC(=O)Nc2cc(C(=O)O)ccc2N2CC3CC(C2)c2cccc(=O)n2C3)c1 (configuration not stated),-5.2,-4.2%,-7.5%,17.3%,1.47µM*,14.9
Nc1ccc(CCn2ccnc2)cc1,-1.7,-1.5%,?,8.6%,?,-3.8
COC(=O)CCCc1nc2ccccc2s1,25.3,3.2%,-19.2%,4.0%,110.8%,32.9*
CC(=O)Nc1ccc(/C=N/NC(N)=S)cc1,5.8,.,0.6%,.,-3.1%,-5.5
SMILES,Cycloheximide cs,SARS PLpro yeast,Pf growth 48h,NS1 function inh,Pf growth 96h,Shiga inhibitor
O=[N+]([O-])c1ccc(C[n+]2c(-c3ccccc3)cc(-c3ccccc3)cc2-c2ccccc2)cc1,.,0.7%,1.17µM*,.,0.928µM*,.
O=C(c1cccs1)N(CCN1CCCCC1)CC1CCCN(C2CCCC2)C1 (configuration not stated),35.9*,-3.5%,-5.4%,?,?,52.6*
CN(C)c1ccc(C(=O)OCC(=O)Nc2ccc(N3CCOCC3)cc2)cc1,-1.0,1.0%,?,2.7%,13.7%,28.3
O=c1c2ccccc2n2c(-c3cccc(Cl)c3)nnc2n1Cc1ccccc1,5.9,-2.0%,-19.6%,1.5%,?,-3.7
COC(=O)C1=C(c2cccc(OCc3ccccc3)c2)C[C@@H]2CC[C@H]1N2C(=O)NCc1ccc(F)cc1,.,-4.0%,11.7µM*,.,9.28µM*,.
O=C(CCN1CCc2ccccc2C1)Nc1ccccc1,9.6,-4.1%,?,12.5%,6.9%,16.7
O=C(c1ccc2ccccc2c1)C1CCCN(C(=O)CN2C(=O)CSC2=O)C1 (configuration not stated),5.6,0.7%,21.2%,-4.3%,10.4µM*,19.9

# Screens (PubChem)
